Only some compounds are listed: those with a hit (about 2.1% of all), similar ones and a draw of the others.
HIF activator – HIF pathway transcriptional activators, primary screen, cell-based, U2OS HRE-luciferase, luminescence; U2OS HRE-luciferase reporter; normalized: DMSO 0%, desferrioxamine 100%; activation, % at 7.5 µM (by protocol); hit rate 0.32% among 300,000; AID 1910, 2009;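 active means mean activation of at least 10% of the iron chelator positive control signal, with at least half of replicates also reaching 10%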
aSyn UTR inh – MLPCN primary screen, SNCA 5' untranslated region. alpha-synuclein 5'UTR reporter, inhibitor activity. inhibition, % (tested at 7.5 µM). hit rate 0.82% among 300,000. AID 1813, 2009; in the data active means inhibition above about 60%;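 further: H4 neuroglioblastoma cells stably carrying SNCA 5'UTR luciferase fusion; 0% = DMSO wells and 100% = positive control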
Wee1 stabilizer – Wee1 degradation inhibitors, primary screen, cell-based, HeLa, Wee1K328M-luciferase, luminescence; Wee1-like protein kinase (Homo sapiens), P30291; HeLa Luc-Wee1K328M stability; 100% = proteasome inhibitor MG132 effect; hit rate 1.2% among 220,000; reporter increase, % at 5 µM;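 active means activation above the mean of all tested compounds plus 3 SD, set per screening run, cut at about 8.8% in these data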;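 further: cells exposed to compound for 20 h before luminescence read; 0% = DMSO alone and 100% = MG132 at 30 µM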
Target sequence (P30291 whole entry K328M): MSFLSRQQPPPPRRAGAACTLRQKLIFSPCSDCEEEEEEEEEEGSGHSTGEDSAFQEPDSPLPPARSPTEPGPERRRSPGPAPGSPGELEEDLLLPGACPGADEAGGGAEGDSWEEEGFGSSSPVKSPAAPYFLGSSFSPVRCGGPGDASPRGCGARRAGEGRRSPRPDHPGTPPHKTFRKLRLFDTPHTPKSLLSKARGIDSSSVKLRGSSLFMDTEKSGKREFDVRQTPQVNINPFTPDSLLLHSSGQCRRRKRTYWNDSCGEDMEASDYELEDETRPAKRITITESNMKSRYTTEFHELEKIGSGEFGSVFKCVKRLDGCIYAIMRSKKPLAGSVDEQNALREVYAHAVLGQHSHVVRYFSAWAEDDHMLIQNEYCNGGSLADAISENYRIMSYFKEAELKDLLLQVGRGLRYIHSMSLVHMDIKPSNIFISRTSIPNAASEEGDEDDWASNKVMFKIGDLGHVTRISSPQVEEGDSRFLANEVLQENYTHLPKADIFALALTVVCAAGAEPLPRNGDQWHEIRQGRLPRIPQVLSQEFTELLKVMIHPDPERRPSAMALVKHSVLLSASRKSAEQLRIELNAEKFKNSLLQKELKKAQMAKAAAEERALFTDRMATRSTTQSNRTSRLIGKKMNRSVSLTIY
Platelet DG rel – inhibitors of platelet dense granule secretion, primary screen, cell-based, MLPCN, human platelets; human platelet-rich plasma, SFLLRN dense granule ATP release, luminescence; inhibition, %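 (compounds screened at 7.5 µM in platelet-rich plasma)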; hit rate 0.22% among 300,000; AID 1663, 2009;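 active means mean replicate score, as percent of positive control, at or above 50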
KLF5 inh – KLF5 expression inhibitors, primary screen, DLD-1 cells, luminescence | DLD-1 KLF5 promoter-luciferase reporter | hit rate 0.23% among 290,000 | inhibition, % at 5 µM;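 active means inhibition above a per-plate limit of that plate's mean compound inhibition plus 3 SD, cut at about 60% in these data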;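 further: 0% = DMSO wells and 100% = LY294002 at 200 µM; higher means less KLF5 promoter-driven luciferase light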
Starred values were filed as active, the others as inactive; · = not tested or not shown.

SMILES	HIF activator	aSyn UTR inh	Wee1 stabilizer	Platelet DG rel	KLF5 inh
CCCc1ccc(C(=O)NNc2ccccc2F)cc1	1.8	-110.2	9.3*	14.1	-45.5
CCc1ccc(NC(=O)CCS(=O)(=O)c2ccc(Cl)cc2)cc1	-7.1	-3.3	·	-2.3	-85.8
CC(=O)Nc1nnc(-c2ccc(Cl)s2)o1	0.0	8.5	0.4	0.5	-11.9
COc1ccc(-c2nc(C#N)c(N3CCCCC3)o2)cc1	-22.3	-35.4	·	-7.9	-39.6
CCC1Sc2ccccc2N(CC(=O)NC2CCCCC2)C1=O (centres undefined)	0.9	-8.5	9.3*	6.1	-17.0
COc1cc(C(c2sc3nc(C)nn3c2O)N2CCN(c3ccccc3)CC2)cc(OC)c1OC (centres undefined)	-0.1	11.6	-0.8	-1.5	-10.4
O=C(COc1ccccc1)Nc1cccc2c1CCCC2	0.1	-5.9	-1.8	1.9	7.1
Cc1nnc(N2C(=O)C(O)=C(C(=O)c3ccco3)C2c2ccc(C(C)(C)C)cc2)s1 (centres undefined)	1.1	-41.3	4.8	52.3*	-19.9
Cc1ccc2nc(-c3ccc(NC(=O)Cc4cccs4)cc3)[nH]c2c1	·	-17.2	10.2*	-5.5	-154.9
Cc1c(Cl)cnc(NC(=O)COC(=O)c2ccc3ncsc3c2)c1Cl	-1.3	67.1*	-0.5	-0.7	13.4
CC(C)C[C@H](NC(=O)c1ccc(OC2CCN(C(=O)C3CC3)CC2)cc1)C(N)=O	-0.7	-6.6	4.7	10.9	-14.4
Nc1ccc(C(=O)N/N=C/c2sc(N3CCOCC3)nc2-c2ccccc2)cc1	0.0	25.4	-1.2	16.3	0.8
C/C(=N\O)C(C)(C)Nc1ccc(Br)cc1	0.0	-18.4	-5.1	-1.3	-20.0
CCN(CC)Cc1c(C(=O)N/N=C/c2ccccn2)nnn1-c1nonc1N	-0.2	-11.1	·	-18.3	-5.5
CCN(CC)c1ccc(/C=N/NC(=O)c2c(Cl)cnn2C)c(O)c1	14.9*	90.0*	-1.3	5.2	35.1
CCCC12CN3CC(C)(CN(C1)C3c1cccs1)C2=O (centres undefined)	-0.2	13.1	-2.3	12.5	9.3
O=C(NC(C1CC1)C1CC1)C1CCC(=O)N(CCCN2CCCC2=O)C1 (centres undefined)	0.7	-21.9	·	-13.4	11.4
COc1cc(C(=O)NCCc2nc3ccccc3n2C)cc(OC)c1OC	95.3*	2.3	1.2	-1.3	2.5
CSc1nc(N2CCN(Cc3ccc4c(c3)OCO4)CC2)c2ccccc2n1	0.6	6.8	·	-0.3	-9.0
Cc1c(CCC(=O)N2CCC[C@H]2C(=O)O)c(=O)oc2cc3oc4c(c3cc12)CCCC4	-2.1	76.9*	·	8.3	-6.0
CCOC(=O)C1(Cc2cccc(OC)c2)CCN(CC=C(C)C)CC1	0.1	3.9	-0.5	57.4*	-19.5
CCCN(C(=O)c1cccc(S(=O)(=O)N2CCN(C)CC2)c1)c1c(N)n(Cc2ccccc2)c(=O)[nH]c1=O	-0.2	14.8	·	-1.2	·
O=C(NCCCN1CCN(c2ccccc2F)CC1)Nc1ccc(F)cc1	1.1	7.0	0.4	7.6	18.6
O=C(Nc1ccccc1Cl)c1cc[n+]([O-])cc1	-2.5	-2.9	·	-5.9	-4.9
O=C(Cc1ccc(Cl)cc1)Nc1ccc(NC(=O)c2cccs2)cc1	-0.3	24.2	9.7*	-2.4	-22.7
SMILES	HIF activator	aSyn UTR inh	Wee1 stabilizer	Platelet DG rel	KLF5 inh
O=C(CCn1c(=O)sc2ccccc21)NC1CCCCC1	1.0	-43.4	·	1.1	-61.5
COc1ccc(C(=O)Nc2ccc3[nH]ccc3c2)cc1OC	2.8	-134.2	·	5.9	·
O=C(CCSCCc1ccccn1)Nc1cccc([N+](=O)[O-])c1	0.0	5.3	-0.2	-11.8	-5.1
CCOC(=O)c1c2c(n(C)c1C)C(=O)C(=O)c1ccc(Br)cc1-2	-7.6	110.5*	-0.4	0.0	-12.9
Cc1cc2ncc(-c3ncc(C(F)(F)F)cc3Cl)cn2n1	-2.8	65.4*	1.0	6.7	-104.9
Cc1ccc(C(=O)NNC(=O)CCCN2C(=O)/C(=C/c3ccccc3Cl)SC2=S)cc1	-3.5	68.5*	-4.2	12.2	-9.8
Cc1cccnc1NC(=O)CNC(=O)c1cccs1	0.4	-4.4	·	2.2	·
O=C(N/N=C/c1ccc([N+](=O)[O-])o1)c1ccc2c(c1)OCO2	-2.8	93.6*	·	-9.2	-16.8
C/C(=N\Nc1nc(-c2ccccn2)nc2ccccc12)c1ccc(F)cc1	0.1	75.3*	0.6	1.8	7.1
COc1ccc(C(=O)NNC(=S)NC(=O)/C=C/c2cccs2)cc1	0.3	29.8	1.4	0.6	-30.8
COc1cc2c(cc1OC)-c1cc(NC3CC3)nc(=O)n1CC2	0.1	13.8	-1.4	43.6	0.3
CCNc1sc(S(C)(=O)=O)nc1S(=O)(=O)c1ccc(Cl)cc1	0.0	25.1	-0.5	-5.0	-3.5
COc1ccc(N=Nc2n(C)c3ccccc3[n+]2C)cc1	1.4	103.3*	-5.2	98.2*	36.7
O=C(Nc1cc2ccccc2oc1=O)c1ccccc1	-1.9	73.7*	3.5	24.1	-127.5
Cc1ccc(-n2c(C)cc(C(=O)OCC(=O)N(CC(C)C)C3CCS(=O)(=O)C3)c2C)cc1 (centres undefined)	-0.2	-13.3	15.9*	-1.3	-2.3
COc1cc(C(=O)NNC(=S)NC(=O)c2ccccc2C)cc(OC)c1OC	0.2	-3.2	-0.2	-3.5	11.1
COc1ccc2oc(C(=O)OCC(=O)Nc3ccc(C(=O)N(C)C)cc3)c(C)c2c1	0.6	-15.1	·	-14.7	-23.4
NC1=C(Br)C(=O)c2ccccc2C1=O	0.2	65.4*	-0.3	1.1	-16.6
COc1ccc(NC(=O)CSc2ccccn2)cc1	1.7	-78.7	-0.6	-2.3	-35.1
CCn1cc(C(=O)NCC(OC)OC)c(=O)c2cc(S(=O)(=O)N3CCC(C)CC3)ccc21	29.7*	5.7	·	6.3	16.1
COc1ccc(-n2nnnc2SCC(=O)Nc2ccccc2F)cc1	0.7	8.9	·	-0.4	-13.0
Cc1oc(-c2ccc(Cl)cc2)cc1C(=O)/C(C#N)=C/Nc1cccc(OC(F)(F)F)c1	43.3*	4.3	-0.7	5.7	-4.2
COc1ccc(CN(C)CC(=O)Nc2ccc(N3CCOCC3)cc2)cc1OC	-0.7	13.9	2.9	0.0	-34.6
COc1ccc(NS(=O)(=O)c2ccc(NC(=O)c3ccccc3)cc2)nn1	0.0	4.6	10.8*	1.6	-1.8
Cc1ccc(S(=O)(=O)/N=C(\c2ccc(F)cc2)n2c(C)nc3ccccc32)cc1	-0.2	-30.3	-1.5	51.7*	1.0
Cc1ccc(NC(=O)C2CCN(S(=O)(=O)c3c(C)n[nH]c3C)CC2)nc1	-0.3	10.4	10.5*	13.4	-28.4
Cc1ccc(NC(=O)CSc2nnc(CNC(=O)c3cccs3)o2)cc1	0.3	-27.4	-0.6	16.4	-10.6
COc1ccc2nc3oc(C(=O)Nc4ccc(OC)c(OC)c4)cc3cc2c1	-0.1	-14.3	8.9*	-1.0	-25.4
O=C(NCc1ccc2c(c1)OCO2)c1cc(-c2ccccc2)nn1CC1CC(c2cccnc2)=NO1 (centres undefined)	1.5	8.6	·	3.9	·

From PubChem BioAssay
